This is part of a sample that, as a whole, favours compounds with a hit. Of some 79,000 tested, about 15% had one in any assay. No stated cut-off is given here; in the data, active means growth inhibition above about 70%; inactive means the rest.
Experiments:
[1] = NCI Yeast Anticancer Drug Screen. Data for the rad50 strain (AID 155);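 further: 0% = growth of vehicle-only cultures of the same strain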; details: S. cerevisiae rad50 strain growth inhibition; at 50.0 µM; active compounds read high
How it was run: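 Compounds were tested on a yeast strain with an engineered DNA damage repair alteration; the reported value is growth inhibition normalised to vehicle treatment.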

[2] = NCI Yeast Anticancer Drug Screen. Data for the mec2-1 strain (AID 157); details: S. cerevisiae mec2-1 strain, at 50.0 µM, active compounds read high
How it was run: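 Compounds were applied to mec2-1 yeast cells. Their growth was then compared with that of vehicle-treated cultures to give growth inhibition.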

[3] = NCI Yeast Anticancer Drug Screen. Data for the sgs1 mgt1 strain (AID 161);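 further: 0% = growth of cultures given vehicle only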; details: S. cerevisiae sgs1 mgt1 strain, at 50.0 µM, active compounds read high
How it was run: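 Percent growth inhibition was derived by comparing compound-exposed mutant yeast with vehicle-exposed cultures. The strain carries alterations in DNA damage repair.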

[4] = NCI Yeast Anticancer Drug Screen. Data for the cln2 rad14 strain (AID 165);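 further: 0% = growth equal to vehicle treated cultures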; details: S. cerevisiae cln2 rad14 strain, at 50.0 µM, active compounds read high
How it was run: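 Strain: cln2 rad14 yeast, altered in cell cycle control and DNA damage repair. Read-out: growth inhibition vs vehicle.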

[5] = NCI Yeast Anticancer Drug Screen. Data for the bub3 strain (AID 167); details: S. cerevisiae bub3 mutant strain, at 50.0 µM, active compounds read high
How it was run: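 Growth of a checkpoint-deficient yeast mutant is measured after compound exposure. Values represent inhibition relative to vehicle.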

[6] = NCI Yeast Anticancer Drug Screen. Data for the mlh1 rad18 strain (AID 175); details: S. cerevisiae mlh1 rad18 strain growth inhibition; at 50.0 µM; active compounds read high
How it was run: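 A repair-deficient yeast strain is exposed to test compound, and growth is scored relative to vehicle-treated controls.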

Measured: growth inhibition

COC(=O)COC(=O)C1C(C(N)=O)N(CC(=O)OC)CCN1CC(=O)OC (configuration not stated)
inactive: [1] 0.2% | [2] -0.9% | [3] -27.4% | [4] -7.35% | [5] -3.9% | [6] -5.95%

CCOC(=O)c1cc(C)nc2c(Cl)cc(Cl)cc12
inactive: [1] 13% | [2] 10.8% | [3] -34.4% | [4] -2.9% | [5] 10.4% | [6] 7.95%

O=C1C2=C(c3ccccc31)C(c1ccc(Cl)cc1)N1C(=O)CCSC1=N2 (configuration not stated)
inactive: [1] 24.7% | [2] 10.6% | [3] 1.9% | [4] 8.25% | [5] 27.1% | [6] 25.3%

Clc1nc2ccccc2s1
inactive: [1] -32.4% | [2] -5.2% | [3] -24.8% | [4] -38% | [5] -21.1% | [6] 3.2%

COc1ccc(/C(=N\O)C(c2ccc(OC)cc2)C(Cl)(Cl)Cl)cc1 (configuration not stated)
inactive: [1] 52.8% | [2] 38.9% | [3] 38.9% | [4] 14.7% | [5] 16.6% | [6] 44.9%

CCCCCCC(C(=O)OCC)(C(=O)OCC)c1ccccc1
inactive: [1] -10.8% | [2] -16.1% | [3] 1.15% | [4] -31.1% | [5] 37.9% | [6] -6.2%

CC(C)(C)CC(CC(C)(C)C)C(=O)O
inactive: [1] 28.9% | [2] -1.2% | [3] -3.5% | [4] 1.85% | [5] 4.05% | [6] 21.3%
